PubChem BioAssay (NCI)
Compounds without any hit were thinned out: in the full panel of roughly 83,000, 20% have a hit.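 48-hour exposure, single concentration, 96-well plates; percent growth endpoint where 0 means no net growth. Active: below 10.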 Activity calls are given as the source filed them.

How the values were obtained:
Assay in all cases: NCI-60 one-dose screen, 48 h (100 = growth as untreated, 0 = no growth, -100 = all killed)
Conditions in all cases: 10 µM
HCT-15 colon = test system: HCT-15 colon
HT29 colon = test system: HT29 colon
SNB-75 CNS = test system: SNB-75 CNS
SNB-19 CNS = test system: SNB-19 CNS
U251 CNS = test system: U251 CNS
PC-3 prostate = test system: PC-3 prostate
SK-MEL-5 melanoma = test system: SK-MEL-5 melanoma
UACC-62 melanoma = test system: UACC-62 melanoma
LOX IMVI melanoma = test system: LOX IMVI melanoma
SK-MEL-28 melanoma = test system: SK-MEL-28 melanoma
SK-MEL-2 melanoma = test system: SK-MEL-2 melanoma
EKVX NSCLC = test system: EKVX NSCLC
UO-31 renal = test system: UO-31 renal
TK-10 renal = test system: TK-10 renal
ACHN renal = test system: ACHN renal
CAKI-1 renal = test system: CAKI-1 renal
A498 renal = test system: A498 renal
CCRF-CEM leukemia = test system: CCRF-CEM leukemia
SN12C renal = test system: SN12C renal
MOLT-4 leukemia = test system: MOLT-4 leukemia

Measured: growth

CC1(C)CC[C@]2(C(=O)O)CC[C@]3(C)C(=CC[C@@H]4[C@@]5(C)C/C(=C/c6ccncc6)[C@H](O)C(C)(C)[C@@H]5CC[C@]43C)[C@@H]2C1
inactive: HCT-15 colon 15.7% | HT29 colon 35.3% | SNB-75 CNS 35.5% | SNB-19 CNS 41.8% | U251 CNS 28.9% | PC-3 prostate 28.2% | UACC-62 melanoma 52.6% | LOX IMVI melanoma 28.7% | SK-MEL-28 melanoma 46.3% | SK-MEL-2 melanoma 55.4% | EKVX NSCLC 30.1% | UO-31 renal 32.9% | TK-10 renal 46.9% | ACHN renal 25.7% | CAKI-1 renal 35.6% | A498 renal 65% | CCRF-CEM leukemia 21%
active: SK-MEL-5 melanoma -23.2%

O=C1Nc2ccc(Cl)cc2/C1=C/c1ccc(OCc2ccc(Br)cc2F)cc1
active: U251 CNS -5.75% | LOX IMVI melanoma 7.62% | ACHN renal 3.32% | A498 renal 4.76%
inactive: HCT-15 colon 45.7% | HT29 colon 40.5% | SNB-75 CNS 18.3% | SNB-19 CNS 23% | PC-3 prostate 41.4% | SK-MEL-5 melanoma 32.6% | UACC-62 melanoma 32.5% | SK-MEL-28 melanoma 63.7% | SK-MEL-2 melanoma 80% | EKVX NSCLC 41% | SN12C renal 34.2% | TK-10 renal 18.6% | CAKI-1 renal 28.9% | CCRF-CEM leukemia 43.1% | MOLT-4 leukemia 63.5%

COc1ccc([C@H]2C(C(=O)c3ccc(Cl)cc3)C3(N[C@@H]2c2ccccc2)C(=O)Nc2ccc(Cl)cc23)cc1 (stereo partly drawn)
active: HCT-15 colon -23% | HT29 colon -50.8% | U251 CNS -33.9% | SK-MEL-5 melanoma 4.07% | UACC-62 melanoma -63.1% | LOX IMVI melanoma -100% | SK-MEL-28 melanoma 4.54% | SK-MEL-2 melanoma -65.5% | EKVX NSCLC 4.5% | UO-31 renal -1.98% | TK-10 renal 9.59% | ACHN renal 1.5% | CAKI-1 renal 4.6%
inactive: SNB-75 CNS 35.8% | SNB-19 CNS 16% | PC-3 prostate 18.1% | A498 renal 10.4% | CCRF-CEM leukemia 21.9% | MOLT-4 leukemia 12.1%

O=c1cc(-c2ccccc2)oc2cc(OCCCCNCc3ccccc3)cc(O)c12
inactive: SNB-75 CNS 53.4% | SNB-19 CNS 67.2% | SK-MEL-2 melanoma 53.1% | EKVX NSCLC 25.1% | UO-31 renal 37% | TK-10 renal 78.9% | ACHN renal 59.9% | CAKI-1 renal 25.7% | A498 renal 37.6%
active: HCT-15 colon -86.1% | HT29 colon -55.4% | U251 CNS -64.7% | PC-3 prostate -8.47% | SK-MEL-5 melanoma -99.9% | UACC-62 melanoma -68.7% | LOX IMVI melanoma -99.9% | SK-MEL-28 melanoma -69.7% | CCRF-CEM leukemia 2.88% | MOLT-4 leukemia -0.919%

Cc1ccc(C(=O)CSc2nnc(-c3c[nH]c4ccccc34)n2-c2ccccc2)cc1
active: HT29 colon 7.13% | SNB-75 CNS -1.21% | U251 CNS 9.78% | LOX IMVI melanoma -19.5% | TK-10 renal -2.18%
inactive: HCT-15 colon 43.8% | SNB-19 CNS 19.7% | PC-3 prostate 43% | SK-MEL-5 melanoma 32.9% | UACC-62 melanoma 23.9% | SK-MEL-28 melanoma 49% | SK-MEL-2 melanoma 84.7% | EKVX NSCLC 53% | UO-31 renal 30.3% | ACHN renal 20.4% | CAKI-1 renal 12.4% | A498 renal 85.8% | CCRF-CEM leukemia 60.8% | MOLT-4 leukemia 61.7%

O=C1NC(=NC23CC4CC(CC(C4)C2)C3)N/C1=C\c1ccc2ncsc2c1
active: HCT-15 colon -3.34% | SNB-75 CNS -44.1% | SNB-19 CNS 6.09% | SK-MEL-5 melanoma 2.01% | UACC-62 melanoma 7.15% | LOX IMVI melanoma 2.05% | SK-MEL-28 melanoma 0.351% | SK-MEL-2 melanoma -23.3% | EKVX NSCLC -0.13% | UO-31 renal 2.14% | ACHN renal 3.03% | CAKI-1 renal 5.17% | A498 renal -11.3% | CCRF-CEM leukemia 9.69% | MOLT-4 leukemia -5.73%
inactive: HT29 colon 13.6% | U251 CNS 10.2% | PC-3 prostate 11.4% | TK-10 renal 17.8%

N#Cc1c(NC(=O)c2ccc(C(O)(C(F)(F)F)C(F)(F)F)cc2)sc2c1CCC(=O)C2
active: HCT-15 colon -68.7% | HT29 colon -34.5% | SNB-19 CNS -15.9% | U251 CNS -91.1% | PC-3 prostate -44.8% | SK-MEL-5 melanoma -99.1% | UACC-62 melanoma -88.3% | LOX IMVI melanoma -96.4% | SK-MEL-28 melanoma -87.1% | SK-MEL-2 melanoma -27.4% | EKVX NSCLC -89.6% | UO-31 renal -98.8% | TK-10 renal 2.24% | ACHN renal -98.3% | CAKI-1 renal -68.9% | CCRF-CEM leukemia 1.92% | MOLT-4 leukemia -40.9%
inactive: SNB-75 CNS 16.9% | A498 renal 13.6%

COc1ccc(C=CC(=O)c2ccc(-n3c(C)nc4c(cnn4-c4ccccc4)c3=O)cc2)cc1
inactive: HCT-15 colon 53.5% | HT29 colon 71.5% | SNB-75 CNS 98.1% | SNB-19 CNS 81.8% | U251 CNS 74.1% | PC-3 prostate 65.1% | SK-MEL-5 melanoma 27.7% | UACC-62 melanoma 50% | LOX IMVI melanoma 43.9% | SK-MEL-28 melanoma 90.4% | SK-MEL-2 melanoma 70.6% | EKVX NSCLC 42.9% | SN12C renal 81.6% | TK-10 renal 86.8% | ACHN renal 71% | CAKI-1 renal 75% | A498 renal 104% | CCRF-CEM leukemia 46.4% | MOLT-4 leukemia 44.7%

COc1ccc(-c2ccc(/C=N/NC(=O)c3[nH]c4ccc(Br)cc4c3-c3ccccc3)o2)cc1
inactive: HCT-15 colon 26.4% | HT29 colon 55.1% | SNB-75 CNS 33% | SNB-19 CNS 57.6% | U251 CNS 26.2% | PC-3 prostate 55.1% | SK-MEL-5 melanoma 30.3% | UACC-62 melanoma 30.4% | LOX IMVI melanoma 26.7% | SK-MEL-28 melanoma 46.9% | SK-MEL-2 melanoma 34.3% | EKVX NSCLC 60.1% | UO-31 renal 43.9% | TK-10 renal 88.4% | ACHN renal 30.9% | CAKI-1 renal 28.4% | A498 renal 73.9% | CCRF-CEM leukemia 10.5% | MOLT-4 leukemia 20.9%

COc1ccc(N(C)c2cc(C#N)nc3ccccc23)cc1/C=C/C(=O)NO
inactive: TK-10 renal 23.7% | A498 renal 16.2%
active: HCT-15 colon -59.4% | HT29 colon -19.5% | SNB-75 CNS -24.6% | SNB-19 CNS -44.5% | U251 CNS -51% | PC-3 prostate -9.99% | SK-MEL-5 melanoma -67.5% | UACC-62 melanoma -72.2% | LOX IMVI melanoma -97.6% | SK-MEL-28 melanoma -73.8% | SK-MEL-2 melanoma -80% | SN12C renal -51.4% | UO-31 renal -55.3% | ACHN renal -22.2% | CAKI-1 renal -19.2% | CCRF-CEM leukemia 9.09% | MOLT-4 leukemia -3.71%

C/C(=C\CSc1ccccc1C(=O)O)CCCC(C)CCCC(C)CCCC(C)C (stereo not drawn)
active: SK-MEL-2 melanoma -12%
inactive: HCT-15 colon 21.5% | HT29 colon 59.4% | SNB-75 CNS 114% | SNB-19 CNS 80.4% | U251 CNS 46.8% | PC-3 prostate 41% | SK-MEL-5 melanoma 24.8% | UACC-62 melanoma 42.5% | LOX IMVI melanoma 26.3% | SK-MEL-28 melanoma 71.5% | EKVX NSCLC 43.3% | UO-31 renal 49.5% | TK-10 renal 87.7% | ACHN renal 37.5% | CAKI-1 renal 45.1% | A498 renal 97.4% | MOLT-4 leukemia 16.3%

CN(CCO)c1oc(-c2ccccc2)nc1[P+](c1ccccc1)(c1ccccc1)c1ccccc1
inactive: HCT-15 colon 51.4% | U251 CNS 15.3% | PC-3 prostate 10.8% | SK-MEL-28 melanoma 12% | UO-31 renal 74.3% | TK-10 renal 24% | ACHN renal 56.3% | CAKI-1 renal 59.7% | MOLT-4 leukemia 13.4%
active: HT29 colon 7.78% | SNB-75 CNS -2.5% | SNB-19 CNS 9.54% | SK-MEL-5 melanoma -93.3% | UACC-62 melanoma -30.2% | LOX IMVI melanoma -67.2% | SK-MEL-2 melanoma -33.8% | SN12C renal -3.43% | CCRF-CEM leukemia 9.94%

CN(C)c1ccc(/C=C/c2nc3ccccc3c(=O)n2CC(=O)Nc2ccc(Cl)cc2)cc1
active: LOX IMVI melanoma 9.3%
inactive: HCT-15 colon 42.2% | HT29 colon 31.9% | SNB-75 CNS 64% | SNB-19 CNS 34.8% | U251 CNS 39.7% | PC-3 prostate 30.2% | SK-MEL-5 melanoma 55.7% | UACC-62 melanoma 70.6% | SK-MEL-28 melanoma 66% | SK-MEL-2 melanoma 94.9% | SN12C renal 76.4% | UO-31 renal 87.4% | TK-10 renal 83.1% | ACHN renal 43.3% | CAKI-1 renal 53.1% | A498 renal 76.1% | CCRF-CEM leukemia 88.6% | MOLT-4 leukemia 74.7%

O=C1Nc2cc(-c3ccc(NC(=O)c4cccc([N+](=O)[O-])c4)cc3)ccc2/C1=C/c1ccc[nH]1
inactive: HCT-15 colon 55.3% | HT29 colon 102% | SNB-75 CNS 223% | SNB-19 CNS 94.5% | U251 CNS 99.3% | PC-3 prostate 66.2% | SK-MEL-5 melanoma 104% | UACC-62 melanoma 63.7% | LOX IMVI melanoma 86.9% | SK-MEL-28 melanoma 97.1% | SK-MEL-2 melanoma 51.4% | SN12C renal 101% | UO-31 renal 67.2% | TK-10 renal 108% | ACHN renal 59.6% | CAKI-1 renal 97.8% | CCRF-CEM leukemia 91.2% | MOLT-4 leukemia 73.8%

O=C1Nc2cc(Cl)ccc2/C1=C/c1cccc(OCc2ccc(Br)cc2F)c1
active: HCT-15 colon 5.07% | HT29 colon 5.13% | SNB-75 CNS -0.373% | U251 CNS -1.12% | SK-MEL-5 melanoma -6.52% | UACC-62 melanoma 8.35% | LOX IMVI melanoma -45.9% | SK-MEL-2 melanoma -20% | CCRF-CEM leukemia -15.9% | MOLT-4 leukemia 0.0252%
inactive: SNB-19 CNS 28.6% | PC-3 prostate 19.3% | SK-MEL-28 melanoma 36.4% | EKVX NSCLC 10.5% | TK-10 renal 77.9% | ACHN renal 30.8% | CAKI-1 renal 26.9% | A498 renal 60%

O=C(c1ccc(Cl)cc1)C1[C@H](c2ccc(Br)cc2)[C@@H](c2ccccc2)NC12C(=O)Nc1ccc(Cl)cc12 (stereo partly drawn)
active: HCT-15 colon -87.6% | HT29 colon -49.4% | SNB-75 CNS -4.86% | SNB-19 CNS -8.73% | U251 CNS -80.8% | PC-3 prostate -30.5% | SK-MEL-5 melanoma -68.5% | UACC-62 melanoma -87.2% | LOX IMVI melanoma -100% | SK-MEL-28 melanoma -86.9% | SK-MEL-2 melanoma -77.7% | UO-31 renal -29.2% | TK-10 renal -17.4% | ACHN renal -17.2% | CAKI-1 renal -92.7% | A498 renal -16.9% | CCRF-CEM leukemia -17% | MOLT-4 leukemia -28.8%
